Shown are actives, neighbours in structure and some others; about 19% of the full set was active somewhere.
KB-V1 MDR tox: KB-V1 MDR subline cytotoxicity; hit rate 3.4% among 400,000; AID 1347076; KB-V1 MDR cells viability, CellTiter-Glo, 72 h; Potency, µM (doses to about 46.1 µM), most hits filed as cytotoxic; further: nearly all actives have a fitted effect of over 60% in size
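Following 72 h at 37 degrees C with compound, KB-V1 cell viability was read by CellTiter-Glo luminescence, medium being phenol-red-free DMEM plus 10% FBS; concentration-response parameters came from normalized, curve-fitted qHTS data.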
HT1080-NT tox: kills 2HG-producing HT-1080-NT fibrosarcoma cells. HT-1080-NT fibrosarcoma viability, CellTiter-Glo ATP luminescence, 48 h. Potency, µM (highest dose often 46.1 µM), hits mostly cytotoxic. hit rate 1.6% among 360,000. AID 686970;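 further: NT is the 2HG producing partner of a matched IDH1 knockdown line; nearly all actives have a fitted effect of over 55% in size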
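750 cells/well, RPMI + 5% FBS; 2 h settle, compound pin-transfer, 48 h at 37 degrees C. CellTiter-Glo 10 min RT, luminescence. Normalized to DMSO and media-only wells.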
TDP1 cell noCPT: qHTS for Inhibitors of human tyrosyl-DNA phosphodiesterase 1 (TDP1): qHTS in cells in absence of CPT | DT40 Tdp1-/- hTDP1 cells, no CPT, ATP luminescence, 48 h | Potency, µM (series often up to 46.2 µM), most hits filed as inhibitors | hit rate 15% among 420,000; further: nearly all actives have a fitted effect of over 55% in size
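Stably hTDP1-transfected Tdp1-null chicken DT40 cells were treated with library compounds minus camptothecin and grown for at least 48 hr at 37 °C, after which cellular ATP was quantified by luminescence.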
KB-3-1 cytotox: KB-3-1 parental cell cytotoxicity. KB-3-1 viability, CellTiter-Glo ATP luminescence, 72 h. Potency, µM (series often up to 46.1 µM), hits mostly cytotoxic. hit rate 1.4% among 400,000; further: nearly all actives have a fitted effect of over 60% in size
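Parental KB-3-1 viability, qHTS format: 72 h compound exposure, 37 °C; CellTiter-Glo; media-only wells and DMSO plates as controls; concentration-effect fits on corrected data.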
DT40 TDP1 CPT: DT40-hTDP1 cell growth loss with CPT | chicken DT40 Tdp1-/-;hTDP1 cells + 20 nM CPT, ATP luminescence, 48 h | Potency, µM (top dose mostly 46.2 µM), usual class: inhibitors | hit rate 12% among 420,000 | AID 686979; further: nearly all actives have a fitted effect of over 55% in size
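Chicken DT40 Tdp1-/- cells complemented with human TDP1, 400 cells/well, exposed to compounds plus 20 nM camptothecin for at least 48 h at 37 C; viability read as ATP content by CellTiter-Glo luminescence.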
HT1080 IDH1KD tx: kills HT-1080 cells with IDH1 knockdown. HT-1080 IDH1 knockdown viability, ATP luminescence, 48 h. Potency, µM (top dose mostly 46.1 µM), hits mostly cytotoxic. hit rate 2% among 360,000. AID 686971
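Cytotoxicity counter-line: IDH1KD HT-1080, 48 h, CellTiter-Glo. Curves classed by r2, magnitude and activity.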
A number is an active result; n = inactive; u = inconclusive; x = no result shown; [ ] = dose if it differs, or a comment. The call rests on the fitted dose curve; in most records, active means well fitted curve in the direction sought with a large enough effect; inconclusive means small, poorly fitted or top-dose-only effect, or another doubt; inactive means no such curve, though single readings can be large; an effect the other way counts as inactive or inconclusive.

SMILES | KB-V1 MDR tox | HT1080-NT tox | TDP1 cell noCPT | KB-3-1 cytotox | DT40 TDP1 CPT | HT1080 IDH1KD tx
Clc1cccc(C2Nc3cccc4cccc(c34)N2)c1 | n | n | 10µM | n | 5.2µM | n
NC(=O)c1ccc2c(=O)c(O)c(-c3cc(Cl)c(N)c(Cl)c3)[nH]c2c1 | n | n | n | n | n | n
O=C1CNC(=S)N1c1nc(-c2ccccc2)cs1 | n | n | n | n | n | n
O=C(c1ccc(OC2CCN(Cc3ccccc3C(F)(F)F)CC2)cc1)N1CCCCC1 | 16µM | n | u | u | u | u
Cn1nc(C(F)(F)F)c(/C=N/OC(=O)c2ccccc2Cl)c1SCc1ccccc1Cl | u | u | u | u | u | n
CCOC(=O)c1scc(-c2ccccc2)c1S(=O)(=O)N1CCN(c2ccccc2OC)CC1 | u | x | 13µM | n | 8.2µM | x
COC(=O)c1ccc(N2C(=O)CC(Sc3n[nH]c(C)n3)C2=O)cc1 (stereo not given) | u | n | 5.2µM | n | 2.1µM | n
CCc1sc(C(=O)NCCc2ccc(S(N)(=O)=O)cc2)cc1Br | n | n | 16µM | n | u | n
CCOC(=O)[C@]12Cc3c(cc(OC)c(OC)c3OC)[C@H]1N(Cc1ccccc1)C(=O)c1cc(OC)ccc12 | u | 18µM | 13µM | 4.6µM | u | u
Cc1ccc(NC(=O)Nc2ccc(F)cc2)cc1Cl | n | n | 23µM | n | u | n
COc1ccc2nc(NC(=O)C3CC(=O)N(c4ccccc4)C3)sc2c1 (stereo not given) | n | n | u | n | n | n
C=CCN([C@H](C(=O)OC)C(C)C)S(=O)(=O)CCNCc1ccccc1 | n | n | u | n | u | n
O=C(CN1CCCC1)Nc1ccc(OCc2ccccc2)cc1 | n | n | u | n | n | n
NC(=O)c1ccc(NC(=O)Cc2cccs2)cc1 | u | n | n | n | n | n
O=C1C(c2ccnc3ccccc23)=C(O)c2ccccc21 | u | n | 11.6µM | u | 13µM | n
O=C(C[n+]1ccccc1)N/N=C/c1cc(Br)ccc1O | n | n | n | n | n | n
CCCCc1c(C)c(C#N)c2nc3ccccc3n2c1Nc1c(C)n(C)n(-c2ccccc2)c1=O | u | n | 16µM | n | 23µM | n
O=C(C#Cc1ccccc1)Nc1ccccc1F | u | n | 18.4µM | u | 20.6µM | n
CCc1ccc(S(=O)(=O)c2c[nH]c3cc(OC)c(OC)cc3c2=O)cc1 | n | x | u | n | n | x
Cc1ccc(OCCn2cc(/C=C(\C#N)C(=O)NCC3CCCO3)c3ccccc32)cc1 (stereo not given) | 21µM | n | 10µM | n | 13µM | n
CC(C)(C)NC(=O)C1c2ccccc2OCC(=O)N1CCc1ccccc1 (stereo not given) | n | n | n | n | n | n
O=C(Nc1ccc(S(=O)(=O)N2CCCCC2)cc1)c1ccc(=O)[nH]c1 | u | n | u | u | u | n
Cc1ccc(CN2CCC(CO)(CC3CCCCO3)CC2)o1 (stereo not given) | n | n | n | n | n | n
CCOC(=O)COc1cccc2c(=O)n(CC(N)=O)ccc12 | n | n | n | n | n | n
O=C(NC1CCN(c2ncccn2)CC1)c1ccccc1Cl | n | n | n | n | n | n
SMILES | KB-V1 MDR tox | HT1080-NT tox | TDP1 cell noCPT | KB-3-1 cytotox | DT40 TDP1 CPT | HT1080 IDH1KD tx
COCCOC(=O)/C(C#N)=C/c1cn(Cc2ccccc2)nc1-c1cccnc1 | n | n | u | n | n | n
O=c1cc(-c2ccc(O)c(O)c2)oc2c1ccc1ccccc12 | n | n[9.24 µM] | 26µM | n | 16µM | n
Cc1csc(SCC(=O)Nc2nc(-c3ccccc3)cs2)n1 | n | n | u | n | u | n
CC(C)(C)C1=C(C#N)C(c2ccncc2)C(C#N)=C(N)O1 (stereo not given) | n | n | 29.1µM | n | 18.4µM | n
CCc1cccc(CC)c1NC(=S)Nc1cccc(Cl)c1Cl | n | n | u | n | 18µM | n
O=C(CSc1nnc2c(n1)[nH]c1ccccc12)N1CCCCC1 | n | n | n | n | n | n
CCOC(=O)Cc1csc(/N=C/c2c(O)n(-c3ccc(C)cc3C)c(=O)c3ccccc23)n1 | u | n | 16µM | u | u | n
CC(C)CC(=O)Nc1ccnn1C1CCN(C(=O)c2ccc(F)cc2Cl)CC1 | n | n | u | n | n | n
COc1cc(CNc2ccc3[nH]c(=O)[nH]c3c2)ccc1OCc1ccccc1F | n | n | 16µM | n | 21µM | n
COc1ccc2c(ccc[n+]2CC(=O)c2ccc(C)cc2)c1 | n | n | 15µM | u | u | n
CN(C)CCCN(Cc1ccccc1)C(=S)Nc1ccc(OC(F)F)cc1 | u | n | n | n | n | n
COc1ccccc1-c1cccc(-c2nc(C(=O)Nc3nccs3)cc3c2[C@H](CCO)N(C(C)=O)C3)c1 | u | u | 5.8µM | n | 6.51µM | u
CC(C)N(CCNC(=O)c1ccc(CS(=O)(=O)c2c(Cl)cccc2Cl)o1)Cc1ccccc1 | n | n | u | n | 21µM | n

Compound activity as filed in PubChem BioAssay.
